# Rows were chosen to be rich in hits. Some 7.3% of all compounds tested hit in one or more screens of this group.
# ELG1 genotoxic – qHTS screen for small molecules that induce genotoxicity in human embryonic kidney (HEK293T) cells expressing luciferase-tagged ELG1 | HEK293T ELG1-luciferase reporter, luminescence, 16 h | Potency, µM (series often up to 46 µM), hits mostly activators | actives 1.3% (n = 330,000); note: nearly all actives have a fitted effect of over 60% in size
#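 Genotoxicity was scored as increased ELG1-luciferase reporter signal, measured by ONE-Glo luminescence (30 min, room temperature). Compound or vehicle exposure of the HEK293T reporter cells lasted 16 hr at 37°C.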
# Rab9 prom act – qHTS Assay for Rab9 Promoter Activators; Huh7 Rab9 promoter-luciferase reporter, luminescence, 24 h; Potency, µM (doses to about 9.22 µM), actives largely listed as activators; actives 2.8% (n = 320,000); note: nearly all actives have a fitted effect of over 60% in size
#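 Luminescence from Amplite-detected luciferase (10 minutes, ambient) reports Rab9 promoter activation. Before that, stable Rab9-luciferase Huh7 cells (1500/well, reduced-serum OP-MEM I plus 10% FBS) were exposed to compound for 24 hours at 37C.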
# NPC1 promoter act – qHTS Assay for NPC1 Promoter Activators; Huh7 NPC1 promoter luciferase reporter, 24 h; Potency, µM (highest dose often 9.22 µM), actives largely listed as activators; actives 2.4% (n = 320,000); AID 485313, 2010; note: nearly all actives have a fitted effect of over 60% in size
#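 Compounds in DMSO were transferred onto Huh7 NPC1-luciferase reporter cells pre-incubated 2 h; after 24 h at 37 °C, Amplite reagent was dispensed and luminescence recorded 10 min later.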
# uPA surface inh – qHTS for Inhibitors of Cell Surface uPA Generation; cell surface uPA generation assay, qHTS; Potency, µM (top dose mostly 38.3 µM), hits mostly inhibitors; actives 0.31% (n = 330,000); AID 540303, 2011; active = well fitted inhibition curve with a large enough effect; inconclusive = small, poorly fitted or top-dose-only effect; inactive = no such curve, though single readings can be large or run the other way; tested in mouse RAW 264.7 cells; note: nearly all actives have a fitted effect of over 55% in size
# SMN2 splice up – qHTS Assay for Enhancers of SMN2 Splice Variant Expression. HEK293 SMN2-luciferase splicing reporter, luminescence, 30-36 h. actives 2.8% (n = 210,000). Potency, µM (series often up to 46.1 µM), hits mostly activators; note: nearly all actives have a fitted effect of over 55% in size
#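 qHTS luciferase splicing reporter: luminescence rises when SMN2 exon 7 is included in transfected HEK293 cells. Compound exposure lasted 30-36 h at 37C, with 4.5 mM final sodium butyrate as control, followed by a ONE-Glo read.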
# FLuc modulator – qHTS profiling assay for firefly luciferase inhibitor/activator using purifed enzyme and Km concentrations of substrates (counterscreen for miR-21 project); Luciferin 4-monooxygenase (Photinus pyralis), P08659; AID 588342, 2011; purified FLuc, Km substrates, luminescence inhibition; Potency, µM (series often up to 57.5 µM), hits mostly inhibitors; actives 6.9% (n = 360,000); note: nearly all actives have a fitted effect of over 55% in size
# Target sequence (P08659 whole entry, looked up): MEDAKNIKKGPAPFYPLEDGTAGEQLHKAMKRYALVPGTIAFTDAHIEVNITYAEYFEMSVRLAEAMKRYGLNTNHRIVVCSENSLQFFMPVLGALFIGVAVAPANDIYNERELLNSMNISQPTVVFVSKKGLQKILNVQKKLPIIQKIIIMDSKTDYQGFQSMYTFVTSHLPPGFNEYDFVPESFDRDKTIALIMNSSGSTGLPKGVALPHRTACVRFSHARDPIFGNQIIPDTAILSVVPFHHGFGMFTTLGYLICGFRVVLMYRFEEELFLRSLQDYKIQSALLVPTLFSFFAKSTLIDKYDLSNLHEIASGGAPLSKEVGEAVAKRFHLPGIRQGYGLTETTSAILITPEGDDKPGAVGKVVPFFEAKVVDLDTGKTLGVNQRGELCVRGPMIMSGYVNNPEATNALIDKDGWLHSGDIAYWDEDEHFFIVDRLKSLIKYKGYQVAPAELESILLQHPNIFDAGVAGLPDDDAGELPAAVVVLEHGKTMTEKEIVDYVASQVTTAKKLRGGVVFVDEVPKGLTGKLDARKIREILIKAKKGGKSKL
#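 Purified P. pyralis luciferase, 10 nM final, with Km-level 10 uM D-luciferin and 10 uM ATP in 50 mM Tris acetate pH 7.5, 10 mM Mg acetate, 0.01% Tween-20, 0.05% BSA; 6-point qHTS titration about 60 µM downward; luminescence read.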
# Numbers stand for hits; i = inactive; ? = inconclusive; nt = no result given; [ ] = remark or other dose. Unless noted, calls come from the whole dose curve; as a rule, active = well fitted curve in the direction sought with a large enough effect; inconclusive = small, poorly fitted or top-dose-only effect, or another doubt; inactive = no such curve, though single readings can be large; an effect the other way counts as inactive or inconclusive.
SMILES,ELG1 genotoxic,Rab9 prom act,NPC1 promoter act,uPA surface inh,SMN2 splice up,FLuc modulator
COc1ccc(-c2ccnc(-c3ccc(O)cc3)n2)cc1,?,i,i,i,i,?
Cc1cc(C)n2c(Br)c(CSc3nc4ccccc4s3)nc2n1,?,?,?,i,11µM,?
COc1ccc(NC(=O)c2cc3nc(-c4ccc(C)c(C)c4)cc(C(F)(F)F)n3n2)cc1,nt,nt,nt,nt,i,i
CCOC(=O)c1cnc(-c2ccccc2)nc1N1CCOCC1,i,i,i,i,i,i
Cc1ccc(C(=O)Nc2ccc(Br)c(C(F)(F)F)c2)cc1,i,?,?,i,i,13µM
CC(=O)Oc1ccc(/C=C2/C(=O)N(c3ccccc3)N=C2C)cc1,i,i,i,i,nt,24µM
Cc1ccccc1Nc1nc(-c2ccccc2)c(C(=O)Nc2cccnc2)s1,i,i,i,i,i,15µM
O=C(COc1ccc2c(-c3ccccc3)cc(=O)oc2c1)NCC(O)c1ccccc1 (stereo not drawn),i,i,i,i,nt,i
COc1cc(NS(=O)(=O)c2ccc(NC(=O)c3cccc(F)c3)cc2)nc(OC)n1,nt,nt,nt,nt,i,?
N#C/C(=C\c1ccncc1)c1nc2ccccc2o1,i,i,i,i,nt,i
Cc1cccc(OCc2ccc(C(=O)N3CCOCC3)o2)c1,i,i,i,i,nt,i
C#CCCc1cocc1/C=[N+](\[O-])c1ccc(C(=O)OCC)cc1,i,i,i,i,nt,i
CCOc1ccccc1NC(=O)CN1c2ccccc2S(=O)(=O)c2ccccc21,nt,nt,nt,nt,nt,i
COc1cccc(C(=O)Cn2c(=N)n(C)c3ccccc32)c1,0.366µM,?,0.562µM,i,1.26µM,1.2µM
CCCc1cc(=O)[nH]c2nnc(SCC(=O)Nc3ccc(C(C)=O)cc3)n12,i,i,i,i,nt,i
CC(C)c1cc(C(=O)NNC(=S)NC2CCCCC2)cs1,?,?,3.98µM,i,nt,?
COc1ccc(/C=C/C(=O)NC(=S)NNC(=O)c2cnccn2)cc1,?,i,i,?,nt,17µM
CCCCC(=O)NC1(C(F)(F)F)C(=O)Nc2c1c(=O)[nH]c(=O)n2-c1ccc(F)cc1 (stereo not drawn),nt,nt,nt,nt,nt,i
CCOc1ccc2oc(C(=O)Nc3ccc(N4CCOCC4)cc3)c(C)c2c1,nt,nt,nt,i,i,13.5µM
NS(=O)(=O)c1cccc(NC(=O)COC(=O)CCN2C(=O)c3ccccc3C2=O)c1,i,i,i,i,nt,i
COCCNc1oc(-c2ccc(C)cc2)nc1C#N,5.6µM,3.5µM,?,i,10µM,12µM
Cc1cc(C)c2c(n1)sc1c(=O)n(-c3ccccc3C(F)(F)F)nnc12,nt,nt,nt,nt,i,i
COc1ccc(/C=C/C(=O)Nc2ccc(C)c(S(=O)(=O)N3CCOCC3)c2)cc1,i,nt,nt,?,nt,nt
c1ccc2oc(NC3=NCN(C4CCCCC4)CN3)nc2c1,?,?,2.5µM,i,nt,?
N[C@@H](Cc1ccc(O)cc1)C(=O)Nc1ccc2ccccc2c1,i,i,i,i,nt,?
SMILES,ELG1 genotoxic,Rab9 prom act,NPC1 promoter act,uPA surface inh,SMN2 splice up,FLuc modulator
O=C(N/N=C/c1c[nH]c2ccccc12)c1ccccc1,?,?,?,?,nt,13.5µM
O=C(COc1cccc(NC(=O)c2ccco2)c1)c1ccccc1,i,i,i,i,i,17µM
Cc1ccccc1CCNC(=O)c1ccc2c(c1)nc1n2CCC(C)C1 (stereo not drawn),nt,nt,nt,nt,nt,8.49µM
CCCCOc1ccc(C(=O)Nc2ccc(OCC(=O)N3CCOCC3)cc2)cc1,i,i,?,7.1µM,nt,1.1µM
Cc1sc(NC(=O)c2oc3ccccc3c2C)c(C#N)c1C,i,i,i,nt,i,i
O=C(O)c1cccc(N/N=C/c2ccc(-c3ccccc3)cc2)c1,0.15µM,0.028µM,0.025µM,i,0.2µM,0.076µM
O=C(NCc1ccccc1)C1CCN(S(=O)(=O)c2ccc(Cl)cc2)CC1,i,i,i,i,nt,i
N#Cc1cc2c(nc1SCC(N)=O)CCCCC2,?,3.2µM,4µM,i,25µM,i
Cc1csc(=Nc2ccccc2)n1C,i,i,i,i,i,i
COc1ccc(-c2cc(C)no2)cc1S(=O)(=O)NCC(C)c1ccccc1 (stereo not drawn),i,i,i,i,nt,i
O=C(CSc1nc2c([nH]c3ccccc32)c(=O)n1-c1ccc(F)cc1)NC1CCCCC1,nt,nt,nt,nt,nt,i
COc1ccc2oc(=O)c(-c3nc4ccccc4o3)cc2c1,?,?,?,i,?,5.36µM
O=C(Nc1ccc2snnc2c1)Nc1cccc2ccccc12,i,i,i,i,i,21.3µM
Cc1ccc(S(=O)(=O)Oc2ccccc2/C=N/Nc2ccc(C(=O)O)cc2)cc1,i,i,i,i,nt,19µM
O=C(CCCCn1c(=O)c2ccccc2n(CC(=O)Nc2ccc(F)cc2F)c1=O)NCc1ccccc1Cl,nt,nt,nt,nt,i,i
CC1CCN(C(=O)c2ccc(NC(=O)c3cccs3)cc2)CC1,i,i,i,i,nt,?
CCOC(=O)N1CCN(C(=O)c2ccc3nc(N4CCCCC4)sc3c2)CC1,i,i,i,i,i,i
C#CCSc1nnc(-c2ccc([N+](=O)[O-])cc2)o1,i,3.2µM,i,i,i,?
Cc1ccc(NC(=O)c2cnn(-c3ccccc3)c2C)c(C)c1,?,3.2µM,2.5µM,i,nt,12µM
COc1cc(/C=N/Nc2ccccn2)ccc1OCC(C)C,i,?,?,i,?,2.69µM
COc1ccccc1/C=C/C=N/n1c(-c2cc(C)[nH]n2)n[nH]c1=S,i,i,i,i,i,21µM
O=C(CCNC(=O)c1ccccc1Cl)Nc1ccc2c(c1)OCO2,i,i,i,i,i,i
Cc1ccc(N=Nc2c(C)[nH]n(-c3ccccc3)c2=O)cc1Br,i,i,i,i,nt,i
Nc1[nH]n(-c2ccccc2)c(=O)c1N=Nc1ccccc1[N+](=O)[O-],3.2µM,0.56µM,2µM,i,?,?
[O-]/[N+](=C\c1ccncc1)c1ccc(Br)cc1,?,?,?,i,nt,8.5µM
O=C(O)c1ccc(/C=N/N2CCN(c3ccccc3)CC2)cc1,i,1.41µM,1.12µM,i,nt,4.26µM
Cc1ccc(-c2nnc(Nc3ccc4c(c3)OCO4)c3ccccc23)cc1S(=O)(=O)NCCO,i,i,i,i,i[1.84 µM],15µM
O=C(c1ccc2nc(Cc3cccc(Cl)c3)oc2c1)N1CCOCC1,?,?,?,i,nt,17µM
